From PubChem BioAssay come the findings set out here.

Structures are written as SMILES. Several values for one entry are separate records, joined by “and”; a condition that tells them apart may be missing. Equal values may be shown once. Inconclusive results are not listed. Activity calls are given as the source filed them.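 The calls were made as follows, unless noted: active = normalized viability below 100% at a tested concentration; inactive = the rest.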

One may read the viability as a read-out of living cells in per cent, often relative to untreated cells. The term AC50 denotes the midpoint of the concentration-response curve, whichever way the signal moves. By IC50 is commonly meant the concentration needed to halve the response being measured.

Experiment [1] in a line: viability loss in pontine glioma line – cell-based, SU-DIPG-XXV, MIPE5.0, CellTiter-Glo, qHTS, dose response (AID 1347065; cut-off not given, nearly all actives have AC50 up to about 26 µM;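 also: cells exposed to compound for 48 hours before ATP readout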). As to conditions: CellTiter-Glo ATP luminescence. A general note: Cellular ATP, detected with luciferase, serves as a proxy for viable cell number.
The nature of experiment [2]: JHH-DIPG-1 glioma cell viability, MIPE5.0 library, CellTiter-Glo luminescence, qHTS (AID 1347067; cut-off not given, nearly all actives have AC50 up to about 26 µM;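 also: cells exposed to compound for 48 hours before readout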). Particulars: JHH-DIPG-1 glioma viability, CellTiter-Glo ATP luminescence.
Experiment [3] is described as follows: SU-DIPG-XXV glioma cell viability, MIPE5.0 library, qHTS (AID 1347068; cut-off not given, nearly all actives have IC50 up to about 30 µM;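 as to IC50: cells exposed to compound for 48 hours before viability readout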). A general note: In qHTS, concentration-response curves come from the screen itself.
Experiment [4] can be described thus: phospholipid biosynthesis inhibitors in animal cells, primary screen, cell-based, LOPAC library, screen 4 (AID 1347384; call rule not given here). As to conditions: phospholipid biosynthesis inhibition screen, at 10 µM.
Experiment [5] in a line: survival rescue of mitochondrial mutant cells in low glucose, primary screen, MELAS cybrids, Rieske KO mouse fibroblasts, CellTiter-Glo (AID 1508586;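 active = mean z-score across replicates of 1.96 or higher in either the MELAS or the Rieske mutant cell line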;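 also: z relative to plate mean and SD of compound and empty wells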).
Experiment [6] has as its target NAD(+) hydrolase SARM1 (Homo sapiens) (UniProt Q6SZW1). Kind of experiment: SARM1 TIR NADase inhibitors, cell lysate, NAD-Glo luminescence (AID 1508614;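 active = compound whose remaining NAD level is above about 45 nM, limit read from the data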;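 also: higher remaining NAD means stronger inhibition of SARM1 NADase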). Particulars: SAM-TIR HEK293T lysate NADase, at 1 µM, stronger effect = higher value.
Experiment [7] concerns the target Mitogen-activated protein kinase 7 (Homo sapiens) (UniProt Q13164). Nature of the experiment: ERK5 transactivation activators in reporter cells, primary screen, cell-based, HTS (AID 1508626;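 active = luciferase signal above three times the same-plate solvent-only control wells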;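 also: luciferase driven by Gal4-ERK5 fusion binding five Gal4 sites before minimal TATA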). As to conditions: HeLa Gal4-ERK5 transactivation, 18 h, at 5 µM, stronger effect = higher value.
The nature of experiment [8]: viability rescue of complex I mutant cybrids, primary screen, cell-based, galactose medium, ATP luminescence (AID 1645843;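 active = z-score of at least 1.8 in each of two replicates, scored against plate mean and spread of sample wells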;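 also: positive z means more ATP and so rescue of galactose-driven cybrid death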). Particulars: complex I mutant cybrid cells, 72 h, stronger effect = higher value.
Experiment [9] is described as follows: SU-DIPG-VI glioma cell viability, MIPE4.0 library, CellTiter-Glo luminescence, qHTS (AID 1347066; cut-off not given, nearly all actives have AC50 up to about 30 µM;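 also: cells exposed to compound for 48 hours before readout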). As to conditions: CellTiter-Glo ATP luminescence.
Experiment [10] can be described thus: sensitizers of A549 cells to miR-34 induction, primary screen, imaging, A549 dox-inducible miR-34, nuclei and caspase counts (AID 1347080;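 active = compounds whose cell count with miR-34 switched on is under 0.7 times the count with it off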). Particulars: A549 miR-34 inducible, Hoechst nuclei count, 48 h.
Experiment [11] is described as follows: modifiers of HSF1 nuclear foci, imaging, Selleck Cancer Library (AID 1347162; in the data active = plate-normalised HSF1 focus index below about 0.46). As to conditions: human cells, at 10 µM; SSMD: measured here: HSF1 foci SSMD mean; cell count: measured here: cell number; plate-normalised HSF1 focus index: stronger effect = lower value.
A short description of experiment [12]: ovarian cancer cell viability with rucaparib, profiling panel, oncology-focused library, rucaparib conditional (AID 1508598). Particulars: patient-derived ovarian cancer cells, CellTiter-Glo viability, 144 h, stronger effect = lower value.
The mark [13] stands for this setting: MELAS cybrid survival, CellTiter-Glo 48 h, stronger effect = higher value.
The mark [14] stands for this setting: Rieske KO mouse fibroblast survival, CellTiter-Glo 72 h.
Where [15] appears, read: stronger effect = lower value, cell number ratio, induced over uninduced.
Where [16] appears, read: measured here: relative caspase fold change +Dox/-Dox.
[17] abbreviates: measured here: total cells with miR-34 induction, stronger effect = lower value.
[18] abbreviates: measured here: total cells without miR-34 induction.

NAD(+) hydrolase SARM1 (Homo sapiens), sequence (Q6SZW1 whole entry, looked up, the tested form may be a part): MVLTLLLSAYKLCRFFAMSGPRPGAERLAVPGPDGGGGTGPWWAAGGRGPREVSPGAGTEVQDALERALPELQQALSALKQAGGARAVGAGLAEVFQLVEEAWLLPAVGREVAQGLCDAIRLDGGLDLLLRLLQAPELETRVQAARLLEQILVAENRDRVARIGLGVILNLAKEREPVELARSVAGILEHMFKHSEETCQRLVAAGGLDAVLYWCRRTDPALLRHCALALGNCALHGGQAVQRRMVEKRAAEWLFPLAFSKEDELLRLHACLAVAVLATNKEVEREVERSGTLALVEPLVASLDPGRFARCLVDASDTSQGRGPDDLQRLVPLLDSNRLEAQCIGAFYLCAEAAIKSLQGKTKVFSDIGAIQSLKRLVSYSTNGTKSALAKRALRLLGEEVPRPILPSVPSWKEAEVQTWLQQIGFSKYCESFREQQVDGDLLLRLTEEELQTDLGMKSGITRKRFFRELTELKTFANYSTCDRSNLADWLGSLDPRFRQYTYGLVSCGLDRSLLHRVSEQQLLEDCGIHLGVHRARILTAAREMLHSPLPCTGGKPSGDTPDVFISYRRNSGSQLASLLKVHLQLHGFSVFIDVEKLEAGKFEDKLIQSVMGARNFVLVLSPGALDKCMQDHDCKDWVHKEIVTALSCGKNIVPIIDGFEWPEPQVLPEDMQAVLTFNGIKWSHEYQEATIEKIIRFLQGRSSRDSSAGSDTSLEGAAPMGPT
Mitogen-activated protein kinase 7 (Homo sapiens), sequence (Q13164 whole entry, looked up, the tested form may be a part): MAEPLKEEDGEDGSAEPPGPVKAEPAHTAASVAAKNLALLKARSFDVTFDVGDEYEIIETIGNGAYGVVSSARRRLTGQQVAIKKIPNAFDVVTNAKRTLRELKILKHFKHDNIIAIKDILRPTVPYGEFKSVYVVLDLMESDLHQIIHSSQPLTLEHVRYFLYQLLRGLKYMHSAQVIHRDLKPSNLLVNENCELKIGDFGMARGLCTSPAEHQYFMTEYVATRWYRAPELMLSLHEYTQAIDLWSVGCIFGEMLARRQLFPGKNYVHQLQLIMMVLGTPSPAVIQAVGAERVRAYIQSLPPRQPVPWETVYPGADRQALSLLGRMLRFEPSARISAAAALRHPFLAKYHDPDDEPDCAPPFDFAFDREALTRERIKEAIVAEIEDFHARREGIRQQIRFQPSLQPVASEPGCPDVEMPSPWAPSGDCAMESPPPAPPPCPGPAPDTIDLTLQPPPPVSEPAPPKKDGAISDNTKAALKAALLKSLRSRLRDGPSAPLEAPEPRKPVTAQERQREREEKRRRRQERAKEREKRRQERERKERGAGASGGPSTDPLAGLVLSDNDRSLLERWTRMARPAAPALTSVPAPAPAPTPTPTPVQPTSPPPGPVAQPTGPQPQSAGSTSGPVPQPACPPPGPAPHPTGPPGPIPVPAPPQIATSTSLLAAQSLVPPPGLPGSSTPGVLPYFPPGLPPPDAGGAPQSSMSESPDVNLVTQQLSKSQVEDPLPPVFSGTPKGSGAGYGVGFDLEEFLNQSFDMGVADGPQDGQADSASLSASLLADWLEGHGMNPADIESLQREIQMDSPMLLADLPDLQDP

Take `NCCCCCC(=O)O`: the result in [1], in experiment [2], in experiment [3] and in experiment [4] was inactive. The z-score is -0.274 (inactive) and -0.333 (inactive) in [5] (setting [13]); -0.165 and -1.21 in experiment [5] (setting [14]); 1.05 (inactive) in [8]. For the same molecule, the remaining NAD in experiment [6] was 10 nM (inactive). Besides, the luciferase signal in experiment [7] is 40 AU (inactive).
Turning to `O=P(O)(O)C(O)(Cc1cccnc1)P(=O)(O)O`, the call in experiment [9], in [2] and in experiment [3] was inactive. Also, the fold change in experiment [10] (setting [15]) was 0.901 (inactive) and 0.801 (inactive); in experiment [10] (setting [16]) it was 4.65 and 1.35. The cell count in experiment [10] (setting [17]) was 12400 and 8410; in experiment [10] (setting [18]), 13700 and 10500. The z-score in [5] (setting [13]) was 0.589 (inactive) and -0.187 (inactive); in experiment [5] (setting [14]), 0.376 and -0.746; in [8] it was 0.515 (inactive). Moreover, the remaining NAD in experiment [6] is 10 nM (inactive). In experiment [7], the luciferase signal was 1260 AU (active).
As for `CCC(C)n1ncn(-c2ccc(N3CCN(c4ccc(OC[C@H]5CO[C@](Cn6cncn6)(c6ccc(Cl)cc6Cl)O5)cc4)CC3)cc2)c1=O` (stereo partly specified), the result in experiment [9], in experiment [2] and in experiment [3] was inactive. The molecule further registered an SSMD in experiment [11] of 2.18. The molecule further displayed a cell count in experiment [11] of 6750. For the same molecule, in experiment [11], the plate-normalised HSF1 focus index is 1.11 (inactive). Besides, the viability was 118% (inactive) in [12] (at 0.000305 µM, OCI-C5x cells, with rucaparib 10 µM, 100% = cells with rucaparib alone); 110% (inactive) in [12] (at 0.000305 µM, OCI-C5x cells, without rucaparib); 90.3% (active) in [12] (at 0.000305 µM, OCI-P5x cells, with rucaparib 20 µM, 100% = cells with rucaparib alone); 83% (active) in experiment [12] (at 0.000305 µM, OCI-P5x cells, without rucaparib); 118% (inactive) in [12] (at 0.00122 µM, OCI-C5x cells, with rucaparib 10 µM, 100% = cells with rucaparib alone); 100% (inactive) in experiment [12] (at 0.00122 µM, OCI-C5x cells, without rucaparib). For the same molecule, the viability is 93.4% (active) in experiment [12] (at 0.00122 µM, OCI-P5x cells, with rucaparib 20 µM, 100% = cells with rucaparib alone); 81.8% (active) in experiment [12] (at 0.00122 µM, OCI-P5x cells, without rucaparib); 122% (inactive) in experiment [12] (at 0.00488 µM, OCI-C5x cells, with rucaparib 10 µM, 100% = cells with rucaparib alone); 105% (inactive) in experiment [12] (at 0.00488 µM, OCI-C5x cells, without rucaparib); 95.6% (active) in experiment [12] (at 0.00488 µM, OCI-P5x cells, with rucaparib 20 µM, 100% = cells with rucaparib alone); 90.8% (active) in [12] (at 0.00488 µM, OCI-P5x cells, without rucaparib). Besides, the viability in [12] (at 0.0195 µM, OCI-C5x cells, with rucaparib 10 µM, 100% = cells with rucaparib alone) was 127% (inactive); in [12] (at 0.0195 µM, OCI-C5x cells, without rucaparib), 116% (inactive); in [12] (at 0.0195 µM, OCI-P5x cells, with rucaparib 20 µM, 100% = cells with rucaparib alone), 96.2% (active); in [12] (at 0.0195 µM, OCI-P5x cells, without rucaparib), 89.4% (active); in experiment [12] (at 0.0781 µM, OCI-C5x cells, with rucaparib 10 µM, 100% = cells with rucaparib alone), 126% (inactive); in [12] (at 0.0781 µM, OCI-C5x cells, without rucaparib) it was 119% (inactive). In addition, the viability in experiment [12] (at 0.0781 µM, OCI-P5x cells, with rucaparib 20 µM, 100% = cells with rucaparib alone) is 96.6% (active); in experiment [12] (at 0.0781 µM, OCI-P5x cells, without rucaparib), 95.1% (active); in experiment [12] (at 0.313 µM, OCI-C5x cells, with rucaparib 10 µM, 100% = cells with rucaparib alone), 131% (inactive); in [12] (at 0.313 µM, OCI-C5x cells, without rucaparib), 118% (inactive); in experiment [12] (at 0.313 µM, OCI-P5x cells, with rucaparib 20 µM, 100% = cells with rucaparib alone), 98.6% (active); in experiment [12] (at 0.313 µM, OCI-P5x cells, without rucaparib), 95.8% (active). Further, the viability in experiment [12] (at 1.25 µM, OCI-C5x cells, with rucaparib 10 µM, 100% = cells with rucaparib alone) is 131% (inactive); in experiment [12] (at 1.25 µM, OCI-C5x cells, without rucaparib), 126% (inactive); in experiment [12] (at 1.25 µM, OCI-P5x cells, with rucaparib 20 µM, 100% = cells with rucaparib alone), 93.3% (active); in experiment [12] (at 1.25 µM, OCI-P5x cells, without rucaparib) it was 94.8% (active); in experiment [12] (at 5 µM, OCI-C5x cells, with rucaparib 10 µM, 100% = cells with rucaparib alone), 135% (inactive); in experiment [12] (at 5 µM, OCI-C5x cells, without rucaparib), 123% (inactive). The viability was 92.7% (active) in experiment [12] (at 5 µM, OCI-P5x cells, with rucaparib 20 µM, 100% = cells with rucaparib alone) and 94.9% (active) in [12] (at 5 µM, OCI-P5x cells, without rucaparib). In [6], the remaining NAD is 10 nM (inactive).
For the molecule `C/C=C(/C(=C/C)c1ccc(O)cc1)c1ccc(O)cc1`, the molecule was called inactive in experiment [9]. The AC50 in experiment [2] is 20.9 µM (active). For the same molecule, the IC50 in experiment [3] is 23.5 µM (active). Also, the fold change in experiment [10] (setting [15]) was 0.888 (inactive) and 0.901 (inactive); in [10] (setting [16]) it was 1.32 and 1.91. Besides, the cell count in experiment [10] (setting [17]) is 7250 and 10300; in experiment [10] (setting [18]), 8160 and 11500. In addition, the z-score was -1.21 (inactive) in [5] (setting [13]) and -1.14 in [5] (setting [14]). For the same molecule, the remaining NAD in experiment [6] is 10 nM (inactive). The luciferase signal in experiment [7] is 72 AU (inactive).
